The nature of test [1]: anti-His antibody binders, primary screen, artefact control for SMM control protein annotation, biochemical, small-molecule microarray, 635 nm fluorescence (AID 1128).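 Note: score merges feature fluorescence with signal-to-noise for each printed compound spot.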 The following applies: anti-His Alexa647 antibody binding, higher = more signal.
The subject of test [2] is Human papillomavirus type 1a E7 protein (residues 1-88). Put plainly: HPV1a E7 small-molecule binders, primary screen, biochemical, small-molecule microarray, residues 1-88, 635 nm (AID 1129). The following applies: small-molecule microarray binding, fluorescence 635 nm; higher = more signal.
Test [3] has as its target Focal adhesion kinase 1 (Homo sapiens) (UniProt Q05397). Kind of test: small-molecule microarray binders of FAK, primary screen, biochemical, 635/667 nm fluorescence, BSA, DTT (AID 1130).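 Note: composite of spot emission at 667 nm and signal to noise over triplicate slides.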 The following applies: PTK2 binding, 635 nm fluorescence, higher = more signal.
The test system of test [4] is Fibrinogen (Alexa647-labelled). Put plainly: fibrinogen binders on compound microarrays, profiling panel, artefact control for SMM control-protein annotation, biochemical, small-molecule microarray, 635/667 nm fluorescence (AID 1131).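 Note: z-score merges 667 nm fluorescence with per-spot signal-to-noise over triplicate slides.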 The note with it: fibrinogen-A647 binding fluorescence, higher = more signal.
The target of test [5] is Follistatin (Homo sapiens) (UniProt P19883). Kind of test: follistatin binders on small-molecule microarrays, primary screen, biochemical, small-molecule microarray, 635/667 nm fluorescence (AID 1132). The following applies: FST binding, 635 nm fluorescence, higher = more signal.
Chain of Follistatin (Homo sapiens) (P19883 whole entry, looked up): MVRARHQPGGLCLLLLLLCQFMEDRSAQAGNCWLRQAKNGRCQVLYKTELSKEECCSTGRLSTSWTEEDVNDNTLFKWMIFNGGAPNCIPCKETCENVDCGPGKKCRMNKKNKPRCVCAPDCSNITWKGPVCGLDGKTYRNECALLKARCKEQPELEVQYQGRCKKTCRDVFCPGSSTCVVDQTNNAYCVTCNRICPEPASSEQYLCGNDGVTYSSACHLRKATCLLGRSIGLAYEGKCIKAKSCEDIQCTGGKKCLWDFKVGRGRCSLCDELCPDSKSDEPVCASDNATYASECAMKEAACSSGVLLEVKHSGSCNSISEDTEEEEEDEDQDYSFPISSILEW
Test [6] has as its target Fibroblast growth factor 2 (Homo sapiens) (UniProt P09038). Kind of test: FGF2 binders on small-molecule microarrays, primary screen, biochemical, small-molecule microarray, 635/667 nm fluorescence (AID 1133). The following applies: small-molecule microarray binding, FGF2, fluorescence 635/667; higher = more signal.
Test [7] is described as follows: mitochondrial membrane potential change in A549 cells, profiling panel, cell-based, JC-1 fluorescence, basal, 24 h, 100 nL (AID 1138).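 Note: A549 lung adenocarcinoma cells under basal conditions with no added stimulus; test concentration not given here.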 The note with it: higher = more signal.
The test system of the next test is Lefty1. Kind of test: Lefty1 binders on small-molecule microarrays, primary screen, biochemical, small-molecule microarray, 635/667 nm fluorescence (AID 1139). The note with it: small-molecule microarray binding, fluorescence 635/667; higher = more signal.
In test [8] the test system is wheat germ agglutinin (Triticum aestivum), Alexa647-labelled. Kind of test: wheat germ agglutinin binders on compound microarrays, profiling panel, artefact control for SMM control-protein annotation, biochemical, small-molecule microarray, 635/667 nm fluorescence (AID 1140).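 Note: score merges 667 nm feature emission with signal to noise over triplicate slides.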 The note with it: WGA-A647 binding, 635 nm fluorescence, higher = more signal.
The target of test [9] is Luciferin 4-monooxygenase (Photinus pyralis) (UniProt P08659). Put plainly: firefly luciferase enzyme inhibitors, primary screen, biochemical, luminescence, purified enzyme, 2006 set (AID 1141).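 Note: cell-free assay with purified firefly luciferase at 100 ng per well in PBS; test concentration not given here.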 The following applies: SteadyGlo luminescence, 30 min, higher = more signal, called active from +8 up or from −8 down.
Chain of Luciferin 4-monooxygenase (Photinus pyralis) (P08659 whole entry, looked up): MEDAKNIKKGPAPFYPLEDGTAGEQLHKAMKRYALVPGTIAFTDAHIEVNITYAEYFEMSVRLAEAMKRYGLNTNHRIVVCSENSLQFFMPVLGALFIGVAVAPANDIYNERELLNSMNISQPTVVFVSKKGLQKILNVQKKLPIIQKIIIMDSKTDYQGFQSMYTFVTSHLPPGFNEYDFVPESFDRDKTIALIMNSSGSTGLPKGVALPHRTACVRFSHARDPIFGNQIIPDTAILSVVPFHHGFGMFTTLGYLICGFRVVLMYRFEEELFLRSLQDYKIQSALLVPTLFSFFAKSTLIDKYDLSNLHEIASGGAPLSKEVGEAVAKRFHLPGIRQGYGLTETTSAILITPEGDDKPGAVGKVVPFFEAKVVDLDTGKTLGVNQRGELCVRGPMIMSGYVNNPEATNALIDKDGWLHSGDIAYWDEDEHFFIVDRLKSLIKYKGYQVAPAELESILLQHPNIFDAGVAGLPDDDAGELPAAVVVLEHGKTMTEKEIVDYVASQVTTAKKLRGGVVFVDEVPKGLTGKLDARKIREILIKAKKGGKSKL
Test [10] concerns Wnt5a (protein binding on small-molecule microarray). Put plainly: Wnt5a binders on small-molecule microarray, primary screen, biophysical, 635/667 nm fluorescence (AID 1142).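 Note: fluorescence read at 667 nm with signal to noise per printed feature.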 The note with it: 635 nm fluorescence, higher = more signal.
The nature of test [11]: cell viability in Huh7 cells, primary screen, cytotoxicity control for HCV replication inhibitor project, CellTiter-Glo luminescence, basal, 48 h (AID 1143).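 Note: Huh7 hepatoma cells carrying a hepatitis C replication reporter with no stimulus; test concentration not given here.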 The note with it: Huh7 HCV replicon, higher = more signal, called active from +8 up or from −8 down. (In ATP-based viability assays light output follows the ATP content of the culture.)
Test [12] is described as follows: P. aeruginosa biofilm formation inhibitors, primary screen, PAO1 strain, BacTiter-Glo luminescence, LB-PBS (AID 1144). The note with it: 12 h, higher = more signal.
The nature of test [13]: CREB reporter modulators without forskolin, primary screen, cell-based, PC12, CRE-LacZ reporter, unstimulated (AID 1145). The note with it: no forskolin, luminescence, 4.5 h, higher = more signal, called active from +8 up or from −8 down.
The nature of test [14]: CREB reporter modulators under forskolin, primary screen, cell-based, PC12, CRE-LacZ reporter, forskolin-stimulated (AID 1146).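 Note: PC12 cells with 6xCRE LacZ reporter stimulated by forskolin 10 µM; beta-galactosidase reporter signal reflecting CREB driven transcription.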 The note with it: luminescence, 4.5 h, higher = more signal, called active from +8 up or from −8 down.
Test [15] addresses Streptavidin (Streptomyces avidinii) (UniProt P22629). Kind of test: streptavidin binders on small-molecule microarray, primary screen, artefact control for SMM compound annotation, biophysical, 635/667 nm fluorescence (AID 1147).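 Note: signal reflects streptavidin binding to arrayed compounds as a control protein.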 The note with it: streptavidin binding, higher = more signal.
Test [16] can be described thus: small-molecule binders of probe aInhba, primary screen, biochemical, small-molecule microarray, 635/667 nm fluorescence (AID 1148).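 Note: score merges 667nm spot fluorescence with signal-to-noise for antibody binding to printed compounds.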 The following applies: higher = more signal.
Test [17] addresses Torsin-1A (Homo sapiens) (UniProt O14656). Kind of test: torsin A binders from cell lysate, primary screen, small-molecule microarray, wild-type, 635/667 nm (AID 1149). The following applies: COS7 hTOR1A-WT lysate, 635 nm fluorescence, higher = more signal.
The target is the same in test [18]. Kind of test: small-molecule binders of mutant TOR1A in lysate, primary screen, cell lysate, small-molecule microarray, COS7 lysate, 635/667 nm fluorescence (AID 1150).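 Note: score pools 667 nm emission and signal to noise measuring lysate protein binding.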 The following applies: COS7 hTOR1A mutant lysate, 635 nm fluorescence, higher = more signal.
Test [19] relates to Sonic hedgehog protein (Shh). Kind of test: small-molecule binders of Shh protein, primary screen, biochemical, small-molecule microarray, 635/667 nm fluorescence (AID 1151).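 Note: Shh protein binding to compounds spotted on small-molecule microarray slides; score combines spot fluorescence intensity with signal-to-noise across triplicate slides.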 The following applies: small-molecule microarray binding, 635 nm fluorescence; higher = more signal.

Activity calls are given as the source filed them. Unless noted, the rule behind the calls is not given here.

Chain of Torsin-1A (Homo sapiens) (O14656 whole entry, looked up): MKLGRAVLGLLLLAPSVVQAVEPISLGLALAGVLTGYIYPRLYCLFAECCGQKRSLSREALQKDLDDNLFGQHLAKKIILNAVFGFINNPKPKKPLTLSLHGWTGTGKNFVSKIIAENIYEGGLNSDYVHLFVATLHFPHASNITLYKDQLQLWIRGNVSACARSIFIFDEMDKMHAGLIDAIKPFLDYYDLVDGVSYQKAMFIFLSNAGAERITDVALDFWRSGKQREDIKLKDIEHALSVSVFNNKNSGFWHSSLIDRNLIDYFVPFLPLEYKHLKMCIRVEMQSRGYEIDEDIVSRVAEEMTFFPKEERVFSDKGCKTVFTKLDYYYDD
Chain of Focal adhesion kinase 1 (Homo sapiens) (Q05397 whole entry, looked up): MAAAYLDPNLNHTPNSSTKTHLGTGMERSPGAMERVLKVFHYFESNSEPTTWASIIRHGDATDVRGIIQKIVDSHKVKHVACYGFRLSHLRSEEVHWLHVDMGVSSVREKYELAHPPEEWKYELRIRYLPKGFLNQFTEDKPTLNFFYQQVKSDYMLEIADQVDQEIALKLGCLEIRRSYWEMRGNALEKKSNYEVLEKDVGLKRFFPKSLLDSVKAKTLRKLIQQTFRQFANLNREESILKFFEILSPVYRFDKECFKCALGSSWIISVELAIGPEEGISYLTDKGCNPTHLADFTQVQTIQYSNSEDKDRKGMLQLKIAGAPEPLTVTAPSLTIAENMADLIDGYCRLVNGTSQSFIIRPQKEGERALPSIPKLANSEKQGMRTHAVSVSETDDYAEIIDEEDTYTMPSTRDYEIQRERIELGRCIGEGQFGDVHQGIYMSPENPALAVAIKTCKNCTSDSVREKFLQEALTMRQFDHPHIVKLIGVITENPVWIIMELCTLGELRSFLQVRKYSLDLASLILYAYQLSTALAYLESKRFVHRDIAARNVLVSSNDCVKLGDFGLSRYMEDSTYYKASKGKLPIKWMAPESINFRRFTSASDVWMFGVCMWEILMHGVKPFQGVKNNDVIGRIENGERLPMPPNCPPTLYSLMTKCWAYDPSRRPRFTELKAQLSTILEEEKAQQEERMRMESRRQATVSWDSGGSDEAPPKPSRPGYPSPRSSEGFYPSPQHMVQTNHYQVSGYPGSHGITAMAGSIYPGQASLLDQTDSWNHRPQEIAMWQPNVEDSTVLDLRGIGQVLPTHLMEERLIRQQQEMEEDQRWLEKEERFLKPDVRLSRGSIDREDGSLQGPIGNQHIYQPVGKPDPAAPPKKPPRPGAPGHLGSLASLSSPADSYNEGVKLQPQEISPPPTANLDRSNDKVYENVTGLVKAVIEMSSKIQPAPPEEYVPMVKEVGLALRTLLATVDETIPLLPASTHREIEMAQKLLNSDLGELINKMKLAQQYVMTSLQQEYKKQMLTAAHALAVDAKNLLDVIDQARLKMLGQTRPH
Chain of Streptavidin (Streptomyces avidinii) (P22629 whole entry, looked up): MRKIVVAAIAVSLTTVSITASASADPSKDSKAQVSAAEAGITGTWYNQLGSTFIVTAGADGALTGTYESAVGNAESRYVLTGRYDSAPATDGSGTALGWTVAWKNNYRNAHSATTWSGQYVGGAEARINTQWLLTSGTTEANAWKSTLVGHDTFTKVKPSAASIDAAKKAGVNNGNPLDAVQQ
Chain of Fibroblast growth factor 2 (Homo sapiens) (P09038 whole entry, looked up): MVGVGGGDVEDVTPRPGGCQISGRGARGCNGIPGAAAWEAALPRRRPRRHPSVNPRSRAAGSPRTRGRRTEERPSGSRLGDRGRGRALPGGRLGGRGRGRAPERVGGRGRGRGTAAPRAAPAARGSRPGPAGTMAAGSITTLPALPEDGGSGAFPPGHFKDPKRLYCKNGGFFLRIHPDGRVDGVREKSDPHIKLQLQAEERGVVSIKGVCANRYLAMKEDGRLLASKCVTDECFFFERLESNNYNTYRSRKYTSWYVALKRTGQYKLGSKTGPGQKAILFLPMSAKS

For the molecule `C=CCN1C(=O)[C@]2(O[C@H](CCO)[C@@H]([Si](C)(C)c3ccc(OC)cc3)[C@@H]2C)c2cc(N3C(=O)c4cccc5cccc3c45)ccc21`, the composite z-score is 0.987 in [1]; 0.98 in test [2]; 1.05 in test [3]; 0.541 in test [4]; 0.644 in test [5]; 0.65 in test [6]. The composite z-score in the test on Lefty1 was 0.777; in test [8] it was 0.393; in test [10], -0.0476; in test [15], 0.487; in test [16], 0.0214; in the test with Torsin-1A (Homo sapiens) [17], 1.13. The composite z-score is 0.0015 with Torsin-1A (Homo sapiens) [18] and 1.84 in test [19]. In addition, the z-score was -0.855 in [7]; -0.225 (inactive) in test [9]; -7.91 (inactive) in test [11]; 0.00752 (inactive) in test [12]; 23.5 (active) in test [13]; -2.47 (inactive) in test [14].

In the case of `CCCCCN1CC=CC23O[C@@H]4/C=C\CCCOC(=O)C4[C@H]2C(=O)N(CCCO)[C@@H]3C1=O` (stereo not given in full), the composite z-score in [1] is 2.06; in [2], 1.3; in [3] it was 1.23; in [4], -0.965; in test [5] it was -0.162; in test [6], -0.281. Besides, the composite z-score with Lefty1 is 0.157; in test [8], 0.197; in test [10], 0.132; in test [15], -0.413; in [16], -0.233; with Torsin-1A (Homo sapiens) [17], 2.02. Moreover, the composite z-score is 2.27 with Torsin-1A (Homo sapiens) [18] and -0.163 in [19]. Moreover, the z-score in test [7] was -0.564; in [9], -2.41 (inactive); in test [11], 0.37 (inactive); in [12], -1.17 (inactive); in test [13], -0.619 (inactive); in test [14], -0.812 (inactive).

With `CC(C)C(=C=CC[C@@H](O)c1ccccc1OCCO)CCO`, the composite z-score stood at 2.31 in [1]; 0.43 in test [2]; 0.306 in [3]; 0.442 in [4]; 0.71 in test [5]; 0.853 in test [6]. Also, the composite z-score with Lefty1 is 0.352; in test [8] it was 0.201; in [10] it was -0.0322; in [15] it was 0.666; in test [16] it was -0.016; in the test with Torsin-1A (Homo sapiens) [17], -0.502. In addition, the composite z-score with Torsin-1A (Homo sapiens) [18] was -0.455; in [19], 0.575. The z-score in test [7] is 0.991; in test [9], -1.91 (inactive); in test [11], -3.75 (inactive); in [12], 0.0933 (inactive); in test [13], 5.12 (inactive); in test [14] it was -0.366 (inactive).

`O=C1OCC=C[C@H]2OC34C=CCN(c5ccc6ccccc6c5)C(=O)[C@H]3N(CCCCCCO)C(=O)[C@@H]4[C@@H]12` (stereo not given in full): the composite z-score in test [1] was 2.67; in test [2] it was -0.593; in [3], 0.806; in test [4], -0.9; in test [5] it was -1.18; in test [6], -0.595. The composite z-score was -0.732 with Lefty1; -0.434 in test [8]; -0.565 in test [10]; -0.719 in test [15]; -0.018 in [16]; 1.62 with Torsin-1A (Homo sapiens) [17]. Moreover, the results for the composite z-score (with Torsin-1A (Homo sapiens) [18]; in test [19]) were -1.69 and -0.749, respectively. The z-score was 1.16 in test [7]; -0.875 (inactive) in [9]; 0.165 (inactive) in [11]; 3.31 (inactive) in test [12]; 0.471 (inactive) in [13]; -0.0042 (inactive) in test [14].

Take `COc1ccc([Si](C)(C)[C@H]2[C@H](CCO)O[C@@]3(C(=O)N(Cc4ccc(N5C(=O)COc6ccccc65)cc4)c4ccccc43)[C@@H]2C)cc1`: the composite z-score in test [1] is 1.04; in [2] it was 0.0091; in test [3], -0.187; in test [4] it was 0.27; in [5], -0.566; in test [6], -0.684. The composite z-score is -0.072 in the test with Lefty1; 0.484 in test [8]; -0.516 in test [10]; -0.314 in test [15]; -0.128 in [16]; -1.06 with Torsin-1A (Homo sapiens) [17]. Besides, the values for the composite z-score (in the test with Torsin-1A (Homo sapiens) [18]; in [19]) were -0.89 and -0.15, respectively. The z-score in test [7] was 0.272; in [9], 0.0706 (inactive); in test [11], -6.62 (inactive); in [12], -1.32 (inactive); in test [13], -0.766 (inactive); in test [14], -0.706 (inactive).

The values are drawn from PubChem BioAssay.
